# Test results: PubChem BioAssay (NCI)
# About 83,000 compounds went through this panel and 20% of them were active in at least one assay; those are over-represented in the sample as a whole.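 48-hour exposure, single concentration, 96-well plates; percent growth endpoint where 0 means no net growth. Active: below 10.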 Values without a mark were called inactive. Calls of active or inactive are those of the source.
# Test system: HOP-92 NSCLC
# Assay: NCI-60 one-dose screen, 48 h (100 = growth as untreated, 0 = no growth, -100 = all killed)
# Details: 10 µM unless noted
row,SMILES,growth
1,O=C1c2cccc3c(N4CCN(Cc5ccccc5)CC4)ccc(c23)C(=O)N1c1cccc(-c2nn(-c3ccccc3)cc2-c2nc3ccccc3s2)c1,105%
2,CCc1ccccc1NC(=O)N/C(N)=N/c1nc2ccccc2s1,-15.2% (active)
3,O=C(N/N=C/c1ccoc1)c1[nH]c2ccc(Br)cc2c1-c1ccccc1,-62.4% (active)
4,COC(=O)c1c(C(=O)OC)c2ccc3c4ccccc4ccc3n2c1C(=O)C(C)Br (stereo unspecified),53.5%
5,COc1cc(CNC(=O)C[C@H](C)CCC=C(C)C)ccc1OCc1cn(-c2ccc(Cl)cc2Cl)nn1,-3.27% (active)
6,O=CNc1cccc(-n2cnc3cc(-c4ccc(O)cc4)ccc32)c1,71.7%
7,O=C(N/N=C/c1occc1Br)c1[nH]c2ccc(Br)cc2c1-c1ccccc1,-74.1% (active)
8,Cc1[nH]nc2ccc3nc(-c4cnn(CCO)c4)c4c(c3c12)CCCC4,35.9%
9,Cc1cc(N=C(N)c2ccccc2)ccc1OCCCCCCCCn1ccnc1,16.3%
10,Cc1ccc(C(=O)Nc2cc(-n3ccnc3)cc(C(F)(F)F)c2)cc1-n1cc(-c2cnc3cccnn23)nn1,78.8%
11,Cc1cc(Cl)ccc1NC(=O)Nc1ccc(-c2ccc3c(c2)NC(=O)/C3=C\c2ccc[nH]2)cc1,115%
12,COc1ccc(NC(=O)NN2C(=O)c3ccccc3N(C)C2c2ccc(OC)cc2)cc1 (stereo unspecified),102%
13,COc1ccc(-c2nc3ccc(-c4nnc(SCC(=O)Nc5ccc(/C(C)=N\O)cc5)o4)cc3[nH]2)cc1,104%
14,Cc1ccc2c(c1)nc(-c1ccccc1)n2CC(=O)N=Nc1c(O)[nH]c2ccc(Cl)cc12,-74.2% (active)
15,COc1ccc2c(c1)c(-c1cc(N)n3nc(-c4c[nH]c5ccccc45)cc3n1)cn2C,-66.7% (active)
16,COc1cccc(C(N)=Nc2ccc(OCCCCCCCCn3cncn3)cc2)c1,73.7%
17,COc1ccccc1/C=C/c1cccc(NC(=S)NCCCCN(C)C)c1,-60.9% (active)
18,Cc1cccc(C)c1Nc1nnc(-c2c[nH]c3ccccc23)o1,89.9%
19,CCOc1ccccc1NC(=O)N/C(N)=N/c1nc2ccccc2s1,-13.4% (active)
20,N#Cc1ccc(C(=O)NNC(=O)CSc2nc3sc4c(c3c(=O)n2-c2ccc(Cl)cc2)CCCC4)cc1,45.6%
21,S=C(Nc1ccc(OCc2nc3ccc(Cl)cc3[nH]2)cc1)NC1CCCCC1,-4.42% (active)
22,COC(=O)c1c(C(=O)OC)c2c3ccccc3c3ccccc3n2c1C(=O)C(C)(C)C,55.7%
23,COc1cc(NC(=O)CSc2nnc(-c3ccc(-c4nc5ccc(Cl)cc5[nH]4)cc3)o2)cc(OC)c1OC,91.5%
24,O=C1/C(=C/c2cnc(-c3ccccc3)s2)SC(=S)N1Cc1ccc2c(c1)OCO2,48.6%
25,CC(=O)c1c2c(c3ccc4c5ccccc5ccc4n13)C(=O)c1ccccc1C2=O,94.9%

# Test system: NCI-H522 lung
# Assay: as above
# Details: 10 µM unless noted
row,SMILES,growth
1,COc1cc(C=O)ccc1OC(=O)c1cc(-c2ccc(C)cc2)n(-c2ccc(S(C)(=O)=O)cc2)n1,93.3%
2,N#CC1=C(c2cccs2)Nc2c(c(-c3ccccc3)nn2-c2ccccc2)C12C(=O)Nc1ccccc12 (stereo unspecified),5.69% (active)
3,COc1ccc(/C=C/c2nc3ccccc3c(=O)n2CC(=O)Nc2ccccc2)cc1,89.2%
4,COc1ccc2c(c1)C(=O)N(C)C2C1c2c(cc3c(c2OC)OCO3)CCN1C (stereo unspecified),36%
5,Cc1ccc(C(C(=O)NC2CCCCC2)N(Cc2ccccc2Cl)C(=O)c2ccc(CN3CCOCC3)o2)o1 (stereo unspecified),78.7%
6,O=C(NNC(=S)NCCc1ccccc1)c1ccc(OCc2nc3ccc(Cl)cc3[nH]2)cc1,78.7%
7,COc1ccc2c(c1)N=c1c-2cc2c(O)[nH]c(=S)n2c1=O,-9.92% (active)
8,Cc1ccc(C2CC(c3ccc(NC(=O)Nc4ccccc4)cc3)=NN2c2ccc(S(C)(=O)=O)cc2)cc1 (stereo unspecified),-23.7% (active)
9,COc1ccc(C(=O)NNC(=O)CSc2nc3sc4c(c3c(=O)n2-c2ccc(Cl)cc2)CCCC4)cc1,59%
10,N#Cc1c(-c2ccc(F)cc2)nc(SCc2ccc(F)cc2)nc1N1CCNCC1,-70.4% (active)
11,Cc1ccc(C2CC(c3ccc(NC(=O)Nc4ccccc4)cc3)=NN2c2ccc(S(N)(=O)=O)cc2)cc1 (stereo unspecified),-84% (active)
12,O=c1[nH]c2ccccc2cc1CSc1ccccc1Nc1nccc(-c2ccc3c(c2)OCO3)n1,34.8%
13,COc1ccc2c(c1)C(Sc1ccc(F)cc1)c1c(nc(N)c(C#N)c1N)O2 (stereo unspecified),78.9%
14,O=C1c2cccc3c(N4CCN(Cc5ccccc5)CC4)ccc(c23)C(=O)N1c1cccc(-c2nn(-c3ccccc3)cc2-c2nc3ccccc3s2)c1,104%
15,CCc1ccccc1NC(=O)N/C(N)=N/c1nc2ccccc2s1,-53.5% (active)
16,O=C(N/N=C/c1ccoc1)c1[nH]c2ccc(Br)cc2c1-c1ccccc1,-82.2% (active)
17,COC(=O)c1c(C(=O)OC)c2ccc3c4ccccc4ccc3n2c1C(=O)C(C)Br (stereo unspecified),-55.9% (active)
18,COc1cc(CNC(=O)C[C@H](C)CCC=C(C)C)ccc1OCc1cn(-c2ccc(Cl)cc2Cl)nn1,55.4%

row,SMILES,growth
1,O=CNc1cccc(-n2cnc3cc(-c4ccc(O)cc4)ccc32)c1,-6.53% (active)
2,O=C(N/N=C/c1occc1Br)c1[nH]c2ccc(Br)cc2c1-c1ccccc1,-86.9% (active)
3,Cc1[nH]nc2ccc3nc(-c4cnn(CCO)c4)c4c(c3c12)CCCC4,18.9%
4,Cc1ccc(C(=O)Nc2cc(-n3ccnc3)cc(C(F)(F)F)c2)cc1-n1cc(-c2cnc3cccnn23)nn1,102%
5,Cc1cc(Cl)ccc1NC(=O)Nc1ccc(-c2ccc3c(c2)NC(=O)/C3=C\c2ccc[nH]2)cc1,103%
6,COc1ccc(NC(=O)NN2C(=O)c3ccccc3N(C)C2c2ccc(OC)cc2)cc1 (stereo unspecified),93%
7,COc1ccc(-c2nc3ccc(-c4nnc(SCC(=O)Nc5ccc(/C(C)=N\O)cc5)o4)cc3[nH]2)cc1,40.1%
8,Cc1ccc2c(c1)nc(-c1ccccc1)n2CC(=O)N=Nc1c(O)[nH]c2ccc(Cl)cc12,-75% (active)
9,COc1ccc2c(c1)c(-c1cc(N)n3nc(-c4c[nH]c5ccccc45)cc3n1)cn2C,-70.4% (active)
10,COc1ccccc1/C=C/c1cccc(NC(=S)NCCCCN(C)C)c1,-66% (active)
11,Cc1cccc(C)c1Nc1nnc(-c2c[nH]c3ccccc23)o1,89.4%
12,CCOc1ccccc1NC(=O)N/C(N)=N/c1nc2ccccc2s1,-39.8% (active)
13,N#Cc1ccc(C(=O)NNC(=O)CSc2nc3sc4c(c3c(=O)n2-c2ccc(Cl)cc2)CCCC4)cc1,61.5%
14,S=C(Nc1ccc(OCc2nc3ccc(Cl)cc3[nH]2)cc1)NC1CCCCC1,-21.4% (active)
15,COC(=O)c1c(C(=O)OC)c2c3ccccc3c3ccccc3n2c1C(=O)C(C)(C)C,73.6%
16,COc1cc(NC(=O)CSc2nnc(-c3ccc(-c4nc5ccc(Cl)cc5[nH]4)cc3)o2)cc(OC)c1OC,35%
17,O=C1/C(=C/c2cnc(-c3ccccc3)s2)SC(=S)N1Cc1ccc2c(c1)OCO2,47.5%
18,CC(=O)c1c2c(c3ccc4c5ccccc5ccc4n13)C(=O)c1ccccc1C2=O,91.9%
